# Measurements taken from PubChem BioAssay AID1159580 (chemical genetic matrix, 2015).
# About 2,000 (36%) of roughly 5,500 compounds were called active. Inconclusive results (about 18%) are left out. This is one part of the list. Unmarked numbers belong to inactive results. Rule as the data show it: active = normalized growth mostly below about 0.91 (no sharp cut-off); inconclusive = no clear call, values can overlap the other calls; inactive = mostly above about 0.92.
# Test: chemical genetic growth profiling, strain panel (AID 1159580);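 also: tested at 20 µM; growth read once vehicle control cultures reached saturation at 30 °C; 1 = growth at the plate median or of vehicle wells; lower values mean less growth of the strain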
# Settings: growth OD
# [1] = S. cerevisiae deletion strains, locus YAL013W, strain DEP1, stronger effect = lower value
# [2] = S. cerevisiae deletion strains, locus YDR150W, strain NUM1, stronger effect = lower value
# [3] = S. cerevisiae deletion strains, locus YGR229C, strain SMI1, stronger effect = lower value
# [4] = S. cerevisiae deletion strains, locus YNL153C, strain GIM3, stronger effect = lower value
# [5] = S. cerevisiae deletion strains, locus YNL322C, strain KRE1, stronger effect = lower value
# [6] = S. cerevisiae deletion strains, locus YBR229C, strain ROT2, stronger effect = lower value
# [7] = S. cerevisiae deletion strains, locus YDL101C, strain DUN1, stronger effect = lower value
# [8] = S. cerevisiae deletion strains, locus YEL061C, strain CIN8, stronger effect = lower value
# [9] = S. cerevisiae deletion strains, locus YGR078C, strain PAC10, stronger effect = lower value
# [10] = S. cerevisiae deletion strains, locus YHR030C, strain SLT2, stronger effect = lower value
# [11] = S. cerevisiae deletion strains, locus YHR087W, strain rtc3, stronger effect = lower value
# [12] = S. cerevisiae deletion strains, locus YJR043C, strain POL32, stronger effect = lower value
# [13] = S. cerevisiae deletion strains, locus YJR075W, strain HOC1, stronger effect = lower value
# [14] = S. cerevisiae deletion strains, locus YKL190W, strain CNB1, stronger effect = lower value
# [15] = S. cerevisiae deletion strains, locus YLR039C, strain RIC1, stronger effect = lower value
# [16] = S. cerevisiae deletion strains, locus YLR058C, strain SHM2 (second series), stronger effect = lower value
# [17] = S. cerevisiae deletion strains, locus YLR085C, strain ARP6, stronger effect = lower value
# [18] = S. cerevisiae deletion strains, locus YLR262C, strain YPT6, stronger effect = lower value
# [19] = S. cerevisiae deletion strains, locus YML094W, strain GIM5, stronger effect = lower value
# [20] = S. cerevisiae deletion strains, locus YMR219W, strain ESC1, stronger effect = lower value
# [21] = S. cerevisiae deletion strains, locus YMR263W, strain SAP30, stronger effect = lower value
# [22] = S. cerevisiae deletion strains, locus YNL128W, strain TEP1, stronger effect = lower value
# [23] = S. cerevisiae deletion strains, locus YNL298W, strain CLA4 (second series), stronger effect = lower value
# [24] = S. cerevisiae deletion strains, locus YNR030W, strain Alg12, stronger effect = lower value
# [25] = S. cerevisiae deletion strains, locus YPL055C, strain LGE1, stronger effect = lower value
# [26] = S. cerevisiae deletion strains, locus YPL241C, strain CIN2, stronger effect = lower value
# [27] = S. cerevisiae deletion strains, locus YPR135W, strain CTF4, stronger effect = lower value
# [28] = S. cerevisiae strains, strain wild type, stronger effect = lower value
# [29] = S. cerevisiae deletion strains, locus YMR307W, strain GAS1, stronger effect = lower value
structure (smiles),measurement,setting,value
Clc1ccc(N2CC3CCC(C2)N3)nn1,normalized growth,[1],1.04
same,normalized growth,"S. cerevisiae deletion strains, locus YAL040C, strain CLN3, stronger effect = lower value",1.01
same,normalized growth,"S. cerevisiae deletion strains, locus YCL061C, strain MRC1 (second series), stronger effect = lower value",1.01
same,normalized growth,[2],1
same,normalized growth,"S. cerevisiae deletion strains, locus YDR363W, strain ESC2, stronger effect = lower value",1.01
same,normalized growth,"S. cerevisiae deletion strains, locus YER002W, strain NOP16, stronger effect = lower value",1
same,normalized growth,[3],1.03
same,normalized growth,[4],1.01
same,normalized growth,"S. cerevisiae deletion strains, locus YNL175C, strain NOP13, stronger effect = lower value",0.995
same,normalized growth,"S. cerevisiae deletion strains, locus YNL197C, strain WHI3, stronger effect = lower value",1
same,normalized growth,"S. cerevisiae deletion strains, locus YNL224C, strain SQS1, stronger effect = lower value",1
same,normalized growth,[5],1.04
same,normalized growth,"S. cerevisiae deletion strains, locus YOR083W, strain WHI5 (second series), stronger effect = lower value",0.959
NC(=S)N/N=C\c1cccs1,normalized growth,[1],0.984
same,normalized growth,[6],0.96
same,normalized growth,[7],0.979
same,normalized growth,[2],0.962
same,normalized growth,[8],0.945
same,normalized growth,[9],0.98
same,normalized growth,[3],1.01
same,normalized growth,[10],0.992
same,normalized growth,[11],1.02
same,normalized growth,[12],0.973
same,normalized growth,[13],0.829 (active)
same,normalized growth,[14],1
same,normalized growth,[15],1.11
same,normalized growth,[16],1
same,normalized growth,[17],0.562 (active)
same,normalized growth,[18],1.08
same,normalized growth,[19],0.92
same,normalized growth,[20],0.873 (active)
same,normalized growth,[21],0.997
same,normalized growth,[22],1
same,normalized growth,[4],0.898 (active)
same,normalized growth,[23],0.955
same,normalized growth,[5],1.02
same,normalized growth,[24],0.737 (active)
same,normalized growth,[25],0.915
same,normalized growth,[26],1.06
same,normalized growth,[27],1.02
same,normalized growth,[28],1
NC(=S)N/N=C\c1ccccc1,normalized growth,[1],0.991
same,normalized growth,[6],1.02
same,normalized growth,[7],0.987
same,normalized growth,[2],0.963
same,normalized growth,[8],0.902 (active)
same,normalized growth,[9],1.02
same,normalized growth,[10],0.823
same,normalized growth,[11],1.06
same,normalized growth,[12],1
same,normalized growth,[13],1.04
same,normalized growth,[14],0.973
same,normalized growth,[15],1.13
same,normalized growth,[16],1.01
same,normalized growth,[17],0.301 (active)
same,normalized growth,[18],1.08
same,normalized growth,[19],0.872
same,normalized growth,[20],1
same,normalized growth,[21],0.982
same,normalized growth,[29],0.579 (active)
same,normalized growth,[4],0.971
same,normalized growth,[23],0.836 (active)
same,normalized growth,[5],1.03
same,normalized growth,[24],0.925
same,normalized growth,[25],0.872
same,normalized growth,[26],0.983
same,normalized growth,[27],0.886
same,normalized growth,[28],0.974
CCOC(=O)N/N=C\c1cccs1,normalized growth,[1],0.995
same,normalized growth,[6],1
same,normalized growth,[7],0.982
same,normalized growth,[2],0.996
same,normalized growth,[8],1
same,normalized growth,[9],1
same,normalized growth,[10],1.05
same,normalized growth,[11],0.992
same,normalized growth,[12],0.984
same,normalized growth,[13],0.972
same,normalized growth,[14],1.01
same,normalized growth,[15],1.07
same,normalized growth,[16],1.02
same,normalized growth,[17],1.01
same,normalized growth,[18],1.05
same,normalized growth,[19],0.996
same,normalized growth,[20],1
same,normalized growth,[21],0.997
same,normalized growth,[29],1.02
same,normalized growth,[22],1
same,normalized growth,[4],0.996
same,normalized growth,[23],1.03
same,normalized growth,[5],1.01
same,normalized growth,[24],1
same,normalized growth,[25],1.01
same,normalized growth,[26],0.993
same,normalized growth,[27],0.948
same,normalized growth,[28],1.01
